We go through ten compounds from publication PMC5540273 (PLoS ONE, 2017).

Some test systems named below: INSRR; INSR; IRAK1; IRAK3; IRAK4; ITK; KIT-autoinhibited; KIT; LATS1; LATS2.
Details in all cases: concentration: 1 μM, replicates: in singlicate; n = 1
The next test deals with T1, IKK-alpha.
T1 construct: gene CHUK

The next test has as its system T2, IKK-beta.
T2 construct: gene IKBKB

A further test concerns T3, IKK-epsilon.
T3 construct: gene IKBKE

Test [1] has as its system JAK1(JH1domain-catalytic).
Test [2] deals with JAK1(JH2domain-pseudokinase).
Test [3] concerns JAK2(JH1domain-catalytic).
In test [4] the test system is JAK3(JH1domain-catalytic).
The next test has as its system T4, JNK1.
T4 construct: gene MAPK8

For another test, the system named is T5, JNK2.
T5 construct: gene MAPK9

In the next test the test system is T6, JNK3.
T6 construct: gene MAPK10
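Further: KINOMEscan kinase panel screen.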

On to `COc1cc(Nc2nccc(-c3c(-c4cccc(NC(=O)c5c(F)cccc5F)c4)nn4ncccc34)n2)cc(OC)c1OC` [GSK327238], for which the “%Inh” value in the test with IKK-alpha was determined as 0%; with IKK-beta, 0%; in the test on IKK-epsilon, 23%; in the test on INSRR, 93%; with INSR, 64%; with IRAK1, 0%. Also, the “%Inh” value in the test on IRAK3 was 74%; in the test with IRAK4, 0%; with ITK it was 5%; in test [1] it was 17%; in test [2], 0%; in test [3], 6%. Moreover, the “%Inh” value in [4] was determined as 59%; with JNK1 it was 39%; in the test with JNK2, 71%; with JNK3, 23%; in the test with KIT-autoinhibited, 31%; in the test with KIT it was 100%. Besides, the “%Inh” value with LATS1 turned out to be 44%; in the test with LATS2, 28%.
Take `Cc1occc1-c1ncc(OC[C@@H](N)Cc2c[nH]c3ccccc23)cc1-c1ccc2[nH]nc(C)c2c1.O=C(O)C(F)(F)F` [GSK682037]: the “%Inh” value with IKK-alpha was 0%; with IKK-beta, 0%; with IKK-epsilon, 0%; in the test with INSRR, 9%; in the test on INSR it was 9%; in the test on IRAK1, 0%. In addition, the “%Inh” value with IRAK3 stood at 0%; in the test with IRAK4, 0%; in the test on ITK it was 12%; in test [1], 0%; in test [2] it was 0%; in [3] it was 5%. The “%Inh” value is recorded as 0% in test [4]; 24% in the test on JNK1; 55% with JNK2; 12% in the test with JNK3; 0% with KIT-autoinhibited; 21% with KIT. Also, the “%Inh” value turned out to be 93.9% in the test with LATS1 and 94.8% in the test with LATS2.
In the case of `c1ccc(-c2n[nH]cc2Nc2ccnc3ccccc23)nc1` [GW694077], the “%Inh” value in the test on IKK-alpha amounted to 92.1%; with IKK-beta it was 81%; with IKK-epsilon, 0%; in the test with INSRR, 0%; in the test on INSR, 0%; with IRAK1, 85%. The “%Inh” value with IRAK3 was determined as 90.9%; with IRAK4, 47%; with ITK, 14%; in [1], 0%; in test [2] it was 33%; in [3], 94.2%. For the same compound, the “%Inh” value in test [4] stood at 88%; with JNK1 it was 92.6%; in the test with JNK2 it was 60%; with JNK3, 90%; in the test on KIT-autoinhibited, 0%; in the test with KIT, 33%. In addition, the “%Inh” value in the test on LATS1 and with LATS2 was 0% each time.
In the case of `Cn1cc(-c2ccc3c(c2)CCN3C(=O)Cc2cccc(Cl)c2)c2c(N)ncnc21` [GSK2606590], the “%Inh” value amounted to 22% in the test with IKK-alpha; 57% with IKK-beta; 78% in the test on IKK-epsilon; 16% with INSRR; 9% in the test with INSR; 0% in the test on IRAK1. For the same compound, the “%Inh” value with IRAK3 was found to be 22%; in the test on IRAK4, 0%; with ITK it was 19%; in [1], 18%; in test [2] it was 0%; in test [3] it was 16%. In addition, the “%Inh” value in test [4] is given as 0%; in the test with JNK1, 15%; with JNK2 it was 42%; in the test on JNK3, 6%; in the test with KIT-autoinhibited it was 26%; with KIT, 100%. Further, the “%Inh” value in the test with LATS1 and in the test on LATS2 was 0% throughout.
For the compound `COC(=O)Nc1nc2ccc(Oc3ccc(NC(=O)Nc4cc(C(F)(F)F)ccc4F)cc3)cc2n1C.Cl` [GW692089], the “%Inh” value in the test with IKK-alpha was determined as 77%; in the test with IKK-beta it was 18%; with IKK-epsilon, 0%; with INSRR it was 0%; in the test with INSR it was 0%; in the test on IRAK1, 18%. The “%Inh” value is 0% with IRAK3; 0% in the test on IRAK4; 0% in the test with ITK; 3% in [1]; 0% in test [2]; 22% in test [3]. Moreover, the “%Inh” value came to 0% in test [4]; 2% in the test with JNK1; 37% with JNK2; 0% with JNK3; 5% in the test with KIT-autoinhibited; 100% in the test with KIT. Further, the “%Inh” value in the test with LATS1 and with LATS2 was 0% each time.
As for `CCCCc1nn2ncccc2c1-c1ccnc(Nc2ccc(N3CCN(C)CC3)cc2)n1` [GW684941], the “%Inh” value is reported as 41% in the test on IKK-alpha; 23% in the test with IKK-beta; 16% in the test on IKK-epsilon; 21% with INSRR; 36% in the test on INSR; 94.9% in the test on IRAK1. Moreover, the “%Inh” value was 79% in the test with IRAK3; 43% with IRAK4; 5% in the test on ITK; 0% in test [1]; 4% in test [2]; 87% in [3]. Besides, the “%Inh” value in test [4] is given as 27%; in the test with JNK1, 95.1%; with JNK2, 98.9%; with JNK3 it was 97.6%; in the test with KIT-autoinhibited it was 97%; with KIT, 100%. Moreover, the “%Inh” value with LATS1 and in the test on LATS2 was 0% each time.
On to `CC(=O)Nc1nc2cnc(Nc3cc(NC(=O)c4cccc(C5(C#N)CC5)c4Cl)ccc3C)nc2s1`, for which the “%Inh” value with IKK-alpha was determined as 7%; in the test on IKK-beta, 6%; in the test with IKK-epsilon, 0%; with INSRR, 0%; in the test on INSR, 0%; with IRAK1, 10%. Besides, the “%Inh” value in the test on IRAK3 amounted to 24%; in the test with IRAK4 it was 21%; in the test on ITK it was 0%; in test [1], 17%; in test [2], 9%; in test [3] it was 0%. In addition, the “%Inh” value was 0% in test [4]; 0% in the test on JNK1; 0% in the test with JNK2; 0% in the test on JNK3; 0% with KIT-autoinhibited; 99.8% with KIT. For the same compound, the “%Inh” value with LATS1 was 26%; with LATS2 it was 0%.
`C[C@@H](Oc1cc(-n2cnc3cc(-c4ccnc(NCCS(C)(=O)=O)c4)ccc32)sc1C(N)=O)c1ccccc1Cl` [GSK907232]: the “%Inh” value with IKK-alpha turned out to be 2%; in the test with IKK-beta, 15%; in the test with IKK-epsilon, 0%; with INSRR, 2%; in the test with INSR it was 0%; in the test on IRAK1, 36%. For the same compound, the “%Inh” value in the test with IRAK3 is 0%; with IRAK4 it was 13%; in the test with ITK it was 21%; in test [1], 0%; in test [2] it was 0%; in [3], 50%. The “%Inh” value in test [4] worked out at 66%; with JNK1, 0%; with JNK2 it was 10%; in the test with JNK3 it was 1%; with KIT-autoinhibited it was 0%; in the test with KIT, 80%. Besides, the “%Inh” value in the test with LATS1 and in the test with LATS2 was 0% each time.
For `O=C(Nc1ccccc1F)NC1CCN(c2ccnc(Nc3ccc(F)cc3)n2)CC1` [GSK1379800], the “%Inh” value is reported as 0% with IKK-alpha; 0% in the test on IKK-beta; 22% with IKK-epsilon; 0% with INSRR; 0% with INSR; 24% in the test on IRAK1. Also, the “%Inh” value in the test with IRAK3 is listed as 21%; in the test with IRAK4 it was 5%; in the test on ITK it was 0%; in test [1], 20%; in test [2], 0%; in [3], 0%. For the same compound, the “%Inh” value in test [4] turned out to be 0%; in the test on JNK1, 3%; in the test with JNK2, 0%; with JNK3, 0%; with KIT-autoinhibited, 0%; in the test with KIT, 7%. Moreover, the “%Inh” value is recorded as 0% with LATS1 and 3% with LATS2.
For `COc1cccc(NC(=O)NC2CCN(c3ccnc(Nc4cc(OC)c(OC)c(OC)c4)n3)C2)c1` (centres unmarked) [GSK1379763], the “%Inh” value in the test with IKK-alpha was found to be 0%; in the test with IKK-beta it was 6%; with IKK-epsilon, 12%; in the test with INSRR, 0%; in the test with INSR it was 0%; in the test on IRAK1 it was 73%. Also, the “%Inh” value was 86% with IRAK3; 27% in the test on IRAK4; 25% in the test with ITK; 0% in [1]; 29% in test [2]; 88% in test [3]. Also, the “%Inh” value in [4] was found to be 0%; in the test with JNK1 it was 28%; with JNK2, 27%; in the test with JNK3 it was 39%; in the test on KIT-autoinhibited, 17%; in the test with KIT, 98.5%. Also, the “%Inh” value in the test on LATS1 stood at 0%; with LATS2, 13%.
